# In PMC4336329 (PLoS ONE, 2015):
# Out of some 310,000 compounds screened, about 14,000 (4.5%) showed an effect of 50% or more. Effects have a minus sign here. Only a selection was taken, and strong results are over-represented in it overall.
# Biological target: human ether-à-go-go-related gene (hERG) potassium channel (human, UniProt Q12809)
# Test: primary screen, population patch clamp on CHO cells stably expressing hERG; higher = less effect of the substance
# 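Also: peak tail current of the secondary pulse compared with the same well before compound.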
# Chain of human ether-à-go-go-related gene (hERG) potassium channel (Q12809 whole entry, looked up): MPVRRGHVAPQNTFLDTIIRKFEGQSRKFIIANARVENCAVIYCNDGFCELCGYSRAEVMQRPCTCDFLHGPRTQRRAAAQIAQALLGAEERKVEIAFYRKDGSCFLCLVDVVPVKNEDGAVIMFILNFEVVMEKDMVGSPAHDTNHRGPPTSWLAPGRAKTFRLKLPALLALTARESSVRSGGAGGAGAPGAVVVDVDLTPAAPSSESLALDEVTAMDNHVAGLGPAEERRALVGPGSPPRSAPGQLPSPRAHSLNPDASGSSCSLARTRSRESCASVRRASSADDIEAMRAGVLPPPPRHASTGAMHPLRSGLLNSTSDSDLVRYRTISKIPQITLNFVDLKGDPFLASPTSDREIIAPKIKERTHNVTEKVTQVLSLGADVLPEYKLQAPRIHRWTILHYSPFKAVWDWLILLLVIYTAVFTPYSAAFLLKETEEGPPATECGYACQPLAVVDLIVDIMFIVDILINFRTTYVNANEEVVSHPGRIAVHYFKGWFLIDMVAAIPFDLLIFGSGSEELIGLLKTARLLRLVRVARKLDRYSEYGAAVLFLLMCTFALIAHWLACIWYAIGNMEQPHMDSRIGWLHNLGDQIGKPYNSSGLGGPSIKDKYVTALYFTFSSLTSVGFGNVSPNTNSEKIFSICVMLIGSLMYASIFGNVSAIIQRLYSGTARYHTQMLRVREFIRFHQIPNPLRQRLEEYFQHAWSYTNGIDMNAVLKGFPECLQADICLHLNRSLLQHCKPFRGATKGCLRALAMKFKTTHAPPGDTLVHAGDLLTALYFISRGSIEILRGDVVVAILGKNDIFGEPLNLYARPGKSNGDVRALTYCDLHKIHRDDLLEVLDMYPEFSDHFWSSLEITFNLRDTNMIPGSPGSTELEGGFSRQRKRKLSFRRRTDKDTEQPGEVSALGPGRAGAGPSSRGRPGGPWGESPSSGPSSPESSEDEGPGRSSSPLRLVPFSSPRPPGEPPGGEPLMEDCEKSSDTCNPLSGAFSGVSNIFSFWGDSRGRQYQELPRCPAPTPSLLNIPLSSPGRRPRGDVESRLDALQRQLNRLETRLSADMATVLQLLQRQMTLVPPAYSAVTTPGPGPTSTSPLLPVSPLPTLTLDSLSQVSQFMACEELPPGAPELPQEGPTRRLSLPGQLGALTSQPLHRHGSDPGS
row,Compound,"hERG current change (%, negative = inhibition) at 10uM"
1,Cc1ccsc1C(=O)C1CCCN(Cc2cccc(OCCO)c2)C1 (centres unmarked),-16.3%
2,Cc1nc2ncnn2c(C)c1CCC(=O)Oc1ccccc1,-5.02%
3,CCS(=O)(=O)c1ccc2oc(Nc3ccc(OC)c(OC)c3)nc2c1,8.05%
4,CCn1cc(CN2CCc3c([nH]c4ccccc34)C2c2cccc(OC)c2OC)c(C)n1 (centres unmarked),7.99%
5,CCNC(=O)N1CCN(C(=O)NCC)CC1,15.7%
6,CCN(CC)CCn1c2ccccc2c2cnc(N)c(C#N)c21,-60.5%
7,COc1ccc(Cc2nnc(NC(=O)c3ccc(Cl)c([N+](=O)[O-])c3)s2)cc1,15%
8,Cc1ccc(C(=O)c2ccccc2C(=O)O)s1,-1.28%
9,COc1ccccc1C(CNC(=O)CNC(=O)c1ccc(Cl)c(Cl)c1)N1CCCC1 (centres unmarked),-32.9%
10,O=C(Nn1c(-c2ccc(Br)cc2)nc2ccccc2c1=O)c1ccncc1,20.2%
11,Cc1cccc(C)c1NC(=O)CCS(=O)(=O)c1ccc(Br)cc1,31.2%
12,COc1cccc(NC(=O)N(CCCN2CCOCC2)C(C)c2cc3cccc(OC)c3o2)c1 (centres unmarked),-29.4%
13,COCCNC(=O)c1cc2c(s1)-c1ccc(Cl)cc1SC2,-5%
14,NC(=O)c1ccc(NC(=O)CNC(=O)c2sc3ccccc3c2Cl)cc1,0.282%
15,Cc1nn(-c2nc3ccccc3[nH]2)c(N)c1-c1ccccc1,0.295%
16,Cc1c(N=C/C=C2/N(C)c3ccccc3C2(C)C)c(=O)n(-c2ccccc2)n1C,-38.1%
17,O=C(CN1CCOCC1)N/N=C/C=C/c1ccccc1,-26.3%
18,O=C(COC(=O)c1ccccc1C(=O)N1CCN(c2ccccc2)CC1)NCc1ccccc1,-58%
19,CCN(CC)S(=O)(=O)c1cccc(C(=O)Oc2cccnc2)c1,-8.07%
20,CN(C)CCNc1nc(-c2ccco2)c2c(c1C#N)CC(C)(C)OC2,-55.7%
21,COc1cc(S(=O)(=O)NC2CCCC2)ccc1F,1.19%
22,CSc1cccc(NC(=O)C2CCN(S(=O)(=O)c3ccc4c(c3)NC(=O)CO4)CC2)c1,12.3%

row,Compound,"hERG current change (%, negative = inhibition) at 10uM"
1,O=C(NCc1ccc2c(c1)OCO2)c1ccc2c(c1)OCCO2,8.03%
2,CSC1=C(C#N)C(c2ccc(Cl)cc2)C2=C(CC(C)(C)CC2=O)N1 (centres unmarked),-6.94%
3,CCn1nc(C)c(CNC(=O)CC2C(=O)NCCN2CC(C)C)c1C (centres unmarked),11.7%
4,O=C(CCCC(=O)N1CCN(c2ccccc2F)CC1)c1ccccc1,-10.7%
5,CCN1C(=C(C#N)C#N)C=Cc2cc(C)ccc21,15.7%
6,CCN1CCN(c2cc(C)c3cc(NC(=S)NCCCOC)ccc3n2)CC1,5.8%
7,Cc1nnc2ccc(-c3cccc(NC(=O)Cc4cccs4)c3)nn12,-25.9%
8,N=c1c2c(-c3ccccc3)c(-c3ccccc3)n(Cc3ccco3)c2ncn1CCO,-71%
9,COc1ccc(C2CC(c3cccs3)=NN2C(=O)CSc2nnc(N)s2)cc1OC (centres unmarked),-4.6%
10,CCOC(=O)C1=C(CN2CCN(C(=O)c3ccco3)CC2)NC(=O)NC1c1ccc(C)cc1 (centres unmarked),-63.2%
11,O=C1CCCC2=C1C(c1ccccc1)n1c(s/c(=C/c3cccc(F)c3)c1=O)=N2 (centres unmarked),16%
12,CCC(C)Sc1ccc([C@H]2N[C@@](C)(C(=O)OC)[C@H]3C(=O)N(CC)C(=O)[C@@H]23)cc1.O=C(O)C(F)(F)F (some centres unmarked),7.25%
13,Cc1cc(C)n2nc(C(=O)Nc3ccc(S(=O)(=O)N(C)C)cc3)nc2n1,-2.93%
14,OCCNc1c2ccccc2nc2ccccc12,-31%
15,O=C(CC(c1ccccc1)c1cc(Cl)ccc1O)NCCCN1CCOCC1 (centres unmarked),-50%
16,COc1ccc(CCNCc2c(OC)ccc3ccccc23)cc1OC.Cl,-44.6%
17,COc1cccc(CN2CCN(S(=O)(=O)c3ccc(Br)cc3)CC2)c1,-29.4%
18,COc1ccc(-c2cc(C)no2)cc1S(=O)(=O)N(C)c1ccc(C)cc1,-29.6%
19,CCN(CC)CCN(C(=O)C1=COCCO1)c1nc2cc(C)cc(C)c2s1.Cl,-69%
20,O=C(COc1ccccc1)NNc1nc2c(F)cc(F)cc2s1,-62.6%
21,COc1cccc(S(=O)(=O)Nc2ccc(C(=O)Nc3ccncc3)cc2)c1,2.7%
22,O=C(COc1ccc(Br)cc1)N1CCN(c2ncccn2)CC1,-83.7%

row,Compound,"hERG current change (%, negative = inhibition) at 10uM"
1,Cc1cnc(NC(=O)CN(C)S(=O)(=O)c2ccc(Cl)cc2)s1,-1.68%
2,CCN1CCN(C(=O)C2CCN(Cc3nc(-c4cccc(Cl)c4)oc3C)CC2)CC1,-42.9%
3,O=C(C1CCCN(S(=O)(=O)c2ccccc2)C1)N1CCN(c2ccc(F)cc2)CC1 (centres unmarked),-75.7%
4,CCN(CC)C(=O)c1c2c(nc3ccccc13)-c1ccccc1CC2,-12.6%
5,O=[N+]([O-])c1ccc(CN2CCN(c3ccc(Cl)cc3)CC2)o1,-2.29%
6,O=C(C[n+]1cc(-c2ccccc2)n2c1CCCCC2)c1ccc(Br)cc1.[Br-],-52.7%
7,Cc1ccsc1CN(C)C(=O)c1cc(S(=O)(=O)N2CCOCC2)ccc1N1CCCC1,-40.5%
8,CC1(c2ccccc2)CC(C)(C)N2C(=O)C(=O)c3cccc1c32 (centres unmarked),19.6%
9,CCOC(=O)C1(C)NC(c2ccco2)C2C(=O)N(c3ccccc3)C(=O)C21 (centres unmarked),10.4%
10,COc1ccc(CNCC(=O)Nc2cc(C)nn2-c2nc(C)cc(C)n2)cc1OC,-56.8%
11,CSCc1ccc(C(=O)NC2CC(C)(C)Cc3c2cnn3-c2ccc(F)cc2)o1 (centres unmarked),-56.5%
12,Cc1c(O)ccc2c(CN3CCN(C/C=C/c4ccccc4)CC3)cc(=O)oc12,-64.1%
13,Cn1ncc(Br)c1NC(=O)Nc1ccc(OC(F)(F)F)cc1,8.82%
14,COc1ccc(-n2nc3c(c2NC(=O)c2ccc(Br)o2)CS(=O)(=O)C3)cc1,-16.4%
15,CCCN1CCN(CCCNC(=O)C2CCN(c3nnc(-n4cccc4)s3)CC2)CC1,-14.4%
16,COc1ccccc1C(C#N)c1cccc(Cl)n1 (centres unmarked),0.219%
17,C=CCO/N=C/C1C(=O)CC(C)(C)CC1=O,10.9%
18,CN(Cc1ccc(F)cc1Cl)S(=O)(=O)c1cccs1,-62%
19,COc1ccc(OC)c(NC(=O)Cc2coc3ccc4ccccc4c23)c1,0.772%
20,CCOc1ccccc1N(CC(=O)NC1CCCCC1)C(=O)CNC(=O)c1ccco1,8.1%
21,O=S(=O)(c1ccc(Cl)cc1)c1nc(-c2ccccc2F)oc1NCCN1CCOCC1,-67%
22,C#CC[N+]1(CC#Cc2ccc(C)cc2)CCCCC1.[Br-],4.84%

row,Compound,"hERG current change (%, negative = inhibition) at 10uM"
1,CC1CCN(C(=O)C2CCCCN2S(=O)(=O)c2cccc([N+](=O)[O-])c2)CC1 (centres unmarked),1.35%
2,COc1cccc(NC(=O)CN(C)C(=O)/C=C/c2cc(OC)ccc2OC)c1,-67.8%
3,C=CCSc1nc2sc3c(c2c(=O)[nH]1)CCC3,2.84%
4,c1ccc2nc3c(nc2c1)[nH]c1ccccc13,-15%
5,CCOC(=O)C1CCCCN1S(=O)(=O)c1cc2c(cc1C)NC(=O)CO2 (centres unmarked),-19.8%
6,COc1cccc(CNCC(O)(c2ccc(Cl)cc2)c2ccc(Cl)cc2)c1,-12.2%
7,CCC(C(=O)OCc1csc(CC(=O)Nc2ccccc2C)n1)c1ccccc1 (centres unmarked),-6.51%
8,CCc1ccc(NC(=O)C2CCCCC2C(=O)O)cc1 (centres unmarked),11.8%
9,CC(=O)N1CCC2(CC1)CC(=O)c1cc(OCC(=O)N3CCCC3)ccc1O2,9.03%
10,NC(=O)C1CCN(C(=O)COc2ccc3ccccc3c2)CC1,18.2%
11,Cc1cc(N)n2ncc(-c3cccc(Br)c3)c2n1,-2.75%
12,CCOC(=O)c1c(-c2ccccc2)oc2ccc(O)c(CN(C)C)c12,-40.2%
13,c1ccc(CCn2c(SCc3ccccc3)nnc2-c2ccncc2)cc1,-41.4%
14,COc1ccc(-c2nnc(SCC(=O)c3cccs3)o2)cc1,-8.4%
15,COc1ccccc1NC(=O)C1CCCN(c2cc(C)nc3ncnn23)C1 (centres unmarked),-20.8%
16,C/C(=N\NC(=O)c1ccn(C)n1)c1ccc(NC(=O)c2cccc(F)c2)cc1,8.11%
17,COC(=O)c1cc2c(s1)-c1ccccc1OC2,0.157%
18,CCCN1C(=O)C(O)(CC(=O)c2ccc3c(c2)OCCO3)c2ccccc21 (centres unmarked),7.24%
19,CC(C)c1ccc(O)c(NC(=S)NC(=O)c2cccnc2)c1,11%
20,CCN(CC)CCN(C(=O)c1ccc(C(=O)c2ccccc2)cc1)c1nc2cc3c(cc2s1)OCO3.Cl,-43.8%
